# Reference: paper PMC6212790, “How bacterial xenogeneic silencer rok distinguishes foreign from self DNA in its resident genome”
# Over roughly 33,000 sequences, “e-score” has its median near -0.037; the highest 2% begin near 0.34. For the sample, the highest values were picked, then their nearest neighbours and some sequences at random.
# Molecular target: T1, GST-Rok (full length) (Bacillus subtilis subsp. subtilis str. …, UniProt O34857 1-191)
# T1 sequence: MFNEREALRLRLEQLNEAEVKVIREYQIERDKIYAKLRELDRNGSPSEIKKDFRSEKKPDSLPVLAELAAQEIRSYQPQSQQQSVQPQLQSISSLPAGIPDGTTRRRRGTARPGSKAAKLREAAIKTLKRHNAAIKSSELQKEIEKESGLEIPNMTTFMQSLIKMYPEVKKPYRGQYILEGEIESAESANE
# Experiment: protein binding microarray; Rok is a gene silencer of Bacillus subtilis; high values mean tight binding
# Details: protein: recombinant; tags: GST (pTH5325, pDEST15-Magic modified); dsDNA, one strand shown
# Outline: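 Every oligonucleotide joins a 25-mer constant primer to a 35-mer variable part drawn from a de Bruijn sequence of order 10, so each non-palindromic 8-mer appears at least 32 times and each palindromic 8-mer 16 times. The preference for every 8-mer is reported as a unitless, rank-based enrichment score (E-score). This score spans 0.5 for the most favored 8-mer to −0.5 for the most disfavored.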
row,Sequence,binding signal [E-score]
1,CGCCATTC,-0.0796
2,GTAATTGA,0.246
3,AAAAACTA,0.417
4,GAAAACTC,-0.114
5,CATGTAGA,0.374
6,GCCTACAA,0.107
7,CCTATAGA,0.0582
8,GCAACCAC,0.0207
9,ATATTTAA,0.387
10,CGCAACTC,-0.103
11,AGTATTAC,0.26
12,ATTACGTA,0.38
13,AAATATTC,0.251
14,ACTATTAC,0.407
15,ACCGGTGG,-0.196
16,CCTACTAG,0.0992
17,AGGATTAG,0.158
18,GCATATGC,0.129
19,ACAACTAG,0.351
20,TCGAAGCA,-0.0477
21,AGGCTGTA,0.00795
22,TGTAGAAA,0.396
23,AGTAGAAT,0.42
24,CTAGTATC,0.241
25,AGCGTACT,0.0975

row,Sequence,binding signal [E-score]
1,ATTGTACG,0.266
2,CCTATAAA,0.298
3,AAAATAGA,0.325
4,TAGGTAGA,0.361
5,ACATCTAG,0.325
6,TAATTTAA,0.356
7,GCATGGAA,-0.193
8,ATCGTTTA,-0.0103
9,AAATAGCG,0.0843
10,GTAATGAA,-0.0724
11,AGAATAAG,0.105
12,AATTTCGA,0.352
13,CGGTAGAC,-0.0961
14,CAATACTA,0.261
15,ATACGGTG,0.0458
16,AGCTACAA,0.205
17,ATATAGTG,0.274
18,ACTACTAC,0.4
19,AATACAAA,0.206
20,CAACTGAA,-0.0305
21,GTCATAAA,0.154
22,AAACTAAA,0.324
23,CTAGTTCC,0.188
24,TGATAGAA,0.388
25,AACATTAA,0.133

row,Sequence,binding signal [E-score]
1,CGTACAAC,0.103
2,GATCATTA,0.355
3,TACCATAA,0.336
4,CTCTCTAC,0.0296
5,AGTTAGAT,0.162
6,AGTAGTTA,0.434
7,CCATGTAG,0.271
8,GAATACTA,0.295
9,TCGATTAA,0.142
10,ACTAGAGA,-0.0107
11,AGATAACA,0.241
12,ATTCGCAC,-0.0552
13,CTATGTAC,0.186
14,CATACTTC,0.191
15,ATACTACA,0.408
16,AACATATA,0.257
17,GCATTAAC,0.0561
18,CAACGAGC,-0.148
19,CGAACTGC,-0.11
20,AAATATGA,0.199
21,AATGTAAT,0.326
22,AGCTGAAG,0.0654
23,ACTATTGC,0.401
24,AACATGTA,0.285
25,ATTTCTAC,0.408

row,Sequence,binding signal [E-score]
1,AGCTTAGG,0.072
2,ACTAGTAA,0.382
3,ATAGAATA,0.356
4,CACTTTTC,0.0315
5,ATATGTAA,0.286
6,CATAAAGA,0.0223
7,ATACTGAA,0.103
8,CATTGACA,0.0572
9,CGCGACAG,0.0354
10,GCATGGGC,-0.196
11,AAAGTACG,0.22
12,CGCAGACA,-0.162
13,AGCTATAG,0.283
14,TCGGTAGA,0.231
15,ATGGCTTA,0.0565
16,CCGATCCG,-0.19
17,CATTGTTC,0.00988
18,CGTAGTAA,0.198
19,AATTACTG,0.191
20,CAACTACC,0.303
21,AACTGTTC,0.004
22,ACTAGAAT,0.356
23,GTTACTAA,0.283
24,CTGTACCA,-0.0416
25,AATACTAA,0.37

row,Sequence,binding signal [E-score]
1,GGTAGAAC,0.374
2,GATAGTTA,0.391
3,CAGTTCTC,0.00617
4,GGTAGAAA,0.472
5,ATCCCAAA,0.0535
6,CACAAAGC,0.0266
7,AAGCTAGC,0.137
8,GCAGATAC,0.0143
9,GATATATC,0.39
10,CACTCAAC,-0.00301
11,CTAATTTC,0.162
12,AGCAGTAT,0.015
13,CATCACAG,-0.0903
14,ATAGTATC,0.321
15,CAATTATC,0.2
16,AATGTACT,0.303
17,AAGTAATA,0.275
18,GTCGGCAA,-0.0858
19,ACGCAGTA,0.125
20,CCTAACTA,0.26
21,GGTAGATA,0.451
22,CTGAGATA,0.0758
23,ACGTTAGA,0.156
24,CCTAGCTA,0.107
25,ATATAGAC,0.0949

row,Sequence,binding signal [E-score]
1,ACTAAAAA,0.21
2,ATTAATAC,0.353
3,CCAGGAGC,-0.14
4,GTGGCAAC,-0.17
5,AAGTACTG,0.114
6,AGTCCAAA,-0.0624
7,CAGTGCGG,-0.0903
8,AGAGGACT,-0.176
9,GAAAACCA,-0.118
10,GTCTACCA,0.0944
11,CGATAGAG,-0.134
12,ACATTGGT,0.186
13,GAAGAAGA,-0.113
14,GCAATTTA,0.279
15,CTATTTCC,0.18
16,CGACAGCG,-0.036
17,ACGTCATA,0.128
18,ATAGAGAG,-0.0418
19,GATAGATA,0.368
20,TACTAGAA,0.375
21,CTCTAAAC,0.0676
22,ACCATGCG,-0.0629
23,TATATTGA,0.278
24,GATTCTAA,0.134
25,AAAGTCGA,-0.0163

row,Sequence,binding signal [E-score]
1,GCCCGTAA,-0.148
2,CTAGTAAA,0.328
3,AATTCTAT,0.31
4,GAAGCTAC,0.323
5,AAGAGCGA,-0.102
6,GGTAAATA,0.299
7,AGTAGACA,0.0413
8,CAATAGTA,0.341
9,CGTTTGTA,0.138
10,AATTTTCG,0.139
11,CAGTAGAA,0.391
12,CTATACCA,0.258
13,GGTAGACA,0.0655
14,GGTGTGTA,0.271
15,AACTAAGA,0.138
16,GCTAGTCA,-0.0821
17,AAAACTCC,0.0005
18,CTCTACAA,0.0924
19,AATACATA,0.373
20,ATAATTAC,0.385
21,CCGTACCG,-0.185
22,ACGAGTAG,-0.0634
